These results are taken from PubChem BioAssay (Tox21).

Inconclusive results are not listed. Active and inactive are the calls of the source. Unless noted, calls come from the whole dose curve; as a rule, active = well fitted curve in the direction sought with a large enough effect in the repeat runs; inconclusive = weak or mixed curves; inactive = no such curve, though single readings can be large; an effect the other way counts as inactive or inconclusive.

Experiment [1] deals with Estrogen receptor beta (Homo sapiens) (UniProt Q92731). Description: qHTS assay to identify small molecule antagonists of the estrogen receptor beta (ER-beta) signaling pathway (AID 1259378; active = well fitted inhibition curve with a large enough effect in the signal ratio in the repeat runs, not every such curve was filed as active; the % refers to the signal ratio; note: potency is the fitted concentration of half-maximal effect). The procedure, abridged: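 ER-beta-UAS-bla HEK293T (GripTite) cells in 2% charcoal-stripped FBS medium were preincubated 6 hr at 37C, dosed with compound, then stimulated with 1 nM E2 (final) for 16 hr; beta-lactamase reporter read by B/G FRET fluorescence after 2 hr substrate loading.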
For orientation: Quantitative high-throughput screening tests each substance at several concentrations.

Experiment [2] is described as follows: qHTS assay to identify small molecule agonists of the androgen receptor (AR) signaling pathway in the presence of an antagonist - cell viability counter screen (AID 1259379). Note: nearly all actives have a fitted effect of over 25% in size. Note: potency is the fitted concentration of half-maximal effect. Put shortly:
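MDA-kb2 human breast carcinoma cells (stable MMTV-luciferase, AR/GR responsive) were seeded 3,000 cells/well, pre-incubated 5 hr at 37C without CO2, then given 3.0uM nilutamide and compounds at 15 concentrations for 16 hr. Viability was read by CellTiter-Fluor fluorescence.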

A short description of experiment [3]: qHTS assay to identify small molecule agonists of the estrogen receptor beta (ER-beta) signaling pathway - cell viability counter screen (AID 1259380). Note: nearly all actives have a fitted effect of over 30% in size. Note: potency is the fitted concentration of half-maximal effect. The procedure, abridged:
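ER-beta-UAS-bla HEK293T cells in medium with 2% charcoal-stripped FBS were preincubated 6 hr at 37C, dosed with compound in DMSO for 16 hr, then after the bla read, CellTiter-Glo was added for 30 min at room temperature; luminescence recorded.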

Experiment [4] deals with Androgen receptor (Homo sapiens) (UniProt P10275). Description: qHTS assay to identify small molecule agonists of the androgen receptor (AR) signaling pathway in the presence of an antagonist (AID 1259381; calls by dose curve; note: nearly all actives have a fitted effect of over 15% in size). The procedure, abridged:
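MDA-kb2 human breast carcinoma cells carrying an MMTV-luciferase reporter (AR- and GR-responsive) were treated with compounds at 15 concentrations plus 3.0uM final nilutamide for 16hr at 37C without CO2; luminescence was read after ONE-Glo addition.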

The nature of experiment [5]: qHTS assay to identify small molecule agonists of the estrogen receptor alpha (ER-alpha) signaling pathway in the presence of an antagonist - cell viability counter screen (AID 1259386).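 Note: cells exposed to compounds for 22 h at 37 °C before the viability read; nearly all actives have a fitted effect of over 30% in size.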 Note: potency is the fitted concentration of half-maximal effect. Put shortly: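 VM7Luc4E2 cells (endogenous full-length ER-alpha, 4×ERE-luciferase) were held 5 days in phenol red-free medium with 10% charcoal-stripped FBS, plated, then given 10.0nM ICI-182,780 and compounds at 15 concentrations for 22hr at 37C; viability read by CellTiter-Fluor fluorescence.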

Experiment [6] deals with Progesterone receptor (Homo sapiens) (UniProt P06401). Description: qHTS assay to identify small molecule agonists of the progesterone receptor (PR) signaling pathway (AID 1346784; calls by dose curve; note: nearly all actives have a fitted effect of over 30% in size). Put shortly:
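Cells (PR-UAS-bla HEK 293T, GripTite) were plated in assay medium containing 2% charcoal-stripped FBS and incubated 6 hr. Test compounds in DMSO were added for 16 hr at 37C. FRET substrate was then loaded for 2 hr at room temperature before fluorescence reading.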

Experiment [7] has the same target. Description: qHTS assay to identify small molecule antagonists of the progesterone receptor (PR) signaling pathway (AID 1346795; active = well fitted inhibition curve with a large enough effect in the signal ratio in the repeat runs, not every such curve was filed as active; the % refers to the signal ratio; note: potency is the fitted concentration of half-maximal effect). Put shortly: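 Antagonist mode: compounds tested against 1 nM (final) promegestone stimulation in HEK293T cells expressing PR-UAS-bla reporter, 16 hr at 37C, 5% CO2; beta-lactamase activity detected via B/G FRET substrate after 2 hr at room temperature.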

A short description of experiment [8]: qHTS assay to identify small molecule antagonists of the progesterone receptor (PR) signaling pathway - cell viability counter screen (AID 1346798). Note: nearly all actives have a fitted effect of over 50% in size. Note: potency is the fitted concentration of half-maximal effect. Put shortly:
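Counter screen for cytotoxicity: viability of PR-UAS-bla HEK293T cells was measured with CellTiter-Glo luminescence following 16 hr compound exposure in the presence of R5020.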

The nature of experiment [9]: qHTS assay to identify small molecule agonists of the progesterone receptor (PR) signaling pathway - cell viability counter screen (AID 1346799; calls by dose curve; note: nearly all actives have a fitted effect of over 45% in size; note: potency is the fitted concentration of half-maximal effect). The procedure, abridged: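 Cells (PR-UAS-bla HEK293T) are plated at 3,000/well in 2% charcoal-stripped FBS medium, rested 6 hr, dosed and incubated 16 hr at 37C. CellTiter-Glo is then added and luminescence measured after 30 min at room temperature.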

A short description of experiment [10]: qHTS assay to identify small molecule antagonists of the TGF-beta/Smad signaling pathway - cell viability counter screen (AID 1346824). Note: nearly all actives have a fitted effect of over 50% in size. The procedure, abridged: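 SBE-bla HEK 293T cells were plated overnight at 37 C, then given compounds in DMSO plus TGF-beta1 (added as 0.25 ng/mL solution) for 5 hr. After the bla read, CellTiter-Glo was added to the same wells and luminescence read after 30 min at room temperature.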

Experiment [11] in a line: qHTS assay to identify small molecule agonists of the TGF-beta/Smad signaling pathway - cell viability counter screen (AID 1346829). Note: top concentration of the series differs between compounds; nearly all actives have a fitted effect of over 45% in size. The procedure, abridged:
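Same-well cytotoxicity: CellTiter-Glo added after the 2 hr room-temperature beta-lactamase substrate step, luminescence measured 30 min later; cells had 5 hr of compound at 37 C.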

A short description of experiment [12]: qHTS assay to identify small molecule agonists of the TGF-beta/Smad signaling pathway (AID 1346859; active = well fitted activation curve with a large enough effect in the signal ratio in the repeat runs, not every such curve was filed as active; the % refers to the signal ratio; note: series mostly up to about 77 µM). Put shortly:
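Reporter line: HEK 293T with stably integrated SBE-controlled beta-lactamase. Compound exposure lasts 5 hr at 37 C and 5% CO2; substrate loading follows for 2 hr at room temperature, with emission read at 460 and 530 nm.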

Experiment [13] concerns the target Thyrotropin-releasing hormone receptor (Homo sapiens) (UniProt P34981). Description: qHTS assay to identify small molecule antagonists of the thyrotropin-releasing hormone receptor (TRHR) signaling pathway (AID 1346877; active = well fitted inhibition curve with a large enough effect in the repeat runs, not every such curve was filed as active; note: series mostly up to about 51 µM). The procedure, abridged:
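TRHR-expressing HEK293 cells were seeded, cultured 18 h at 37 °C, then loaded with calcium dye for 2 h. Compounds were pre-incubated 5 min at room temperature before 1 nM TRH (final) was added, and kinetic fluorescence was recorded for 3 min.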

For experiment [14] the target is unchanged. The experiment in a line: qHTS assay to identify small molecule agonists of the thyrotropin-releasing hormone receptor (TRHR) signaling pathway (AID 1346891; calls by dose curve; note: series mostly up to about 58 µM). The procedure, abridged: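 Cells: TRHR-Hek293, seeded and incubated 18 h. Dye loading: 2 h at 37 °C. Compound added from DMSO stock by pin tool. Read-out: kinetic calcium fluorescence over 3 min.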

Experiment [15] is described as follows: qHTS assay to identify small molecule antagonists of the estrogen receptor beta (ER-beta) signaling pathway - cell viability counter screen (AID 1259382). Note: series mostly up to about 92 µM; nearly all actives have a fitted effect of over 55% in size. The procedure, abridged: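 ER-beta-UAS-bla HEK293T cells (2,000/well, 2% charcoal-stripped FBS) were pre-incubated 6 hr at 37C, then given compound plus 1nM final 17-beta-estradiol for 16 hr. Viability was read in the same wells by CellTiter-Glo luminescence after 30 min at room temperature.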

Experiment [16] deals with Estrogen receptor (Homo sapiens) (UniProt P03372). The experiment in a line: qHTS assay to identify small molecule agonists of the estrogen receptor alpha (ER-alpha) signaling pathway in the presence of an antagonist (AID 1259383; calls by dose curve; note: top concentration of the series differs between compounds; nearly all actives have a fitted effect of over 15% in size). The procedure, abridged:
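VM7Luc4E2 cells (endogenous full-length ER-alpha, 4×ERE-luciferase) were precultured 5 days in phenol red-free medium with 10% charcoal-stripped FBS, given 10.0nM ICI-182,780 (final), then treated with compounds at 15 concentrations for 22hr at 37C; luminescence read with ONE-Glo.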

A short description of experiment [17]: qHTS assay to identify small molecule agonists or antagonists of the thyroid stimulating hormone receptor (TSHR) signaling pathway - wild type cell line counter screen (AID 1259384; calls by dose curve). Put shortly:
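Wild-type HEK293 cells were plated 18 h at 37 C/5% CO2, pin-dosed with compound plus Ro20-1724 medium, held 30 min at room temperature, then given cAMP-d2 and anti-cAMP-cryptate; fluorescence was read after 1 h. Fifteen concentrations, triplicate.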

For experiment [18], the target named is Thyrotropin receptor (Homo sapiens) (UniProt P16473). Description: qHTS assay to identify small molecule antagonists of the thyroid stimulating hormone receptor (TSHR) signaling pathway (AID 1259385; calls by dose curve; note: nearly all actives have a fitted effect of over 20% in size). The procedure, abridged:
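TSHR-HEK293 cells were plated and held 18 h at 37C/5% CO2, then given compound plus Ro20-1724 and stimulated with TSH at 1.5 ng/mL final. After 30 min at room temperature, cAMP was detected with cAMP-d2/anti-cAMP-cryptate (1 h) by fluorescence.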

Sequence of Estrogen receptor (Homo sapiens) (P03372 whole entry, looked up): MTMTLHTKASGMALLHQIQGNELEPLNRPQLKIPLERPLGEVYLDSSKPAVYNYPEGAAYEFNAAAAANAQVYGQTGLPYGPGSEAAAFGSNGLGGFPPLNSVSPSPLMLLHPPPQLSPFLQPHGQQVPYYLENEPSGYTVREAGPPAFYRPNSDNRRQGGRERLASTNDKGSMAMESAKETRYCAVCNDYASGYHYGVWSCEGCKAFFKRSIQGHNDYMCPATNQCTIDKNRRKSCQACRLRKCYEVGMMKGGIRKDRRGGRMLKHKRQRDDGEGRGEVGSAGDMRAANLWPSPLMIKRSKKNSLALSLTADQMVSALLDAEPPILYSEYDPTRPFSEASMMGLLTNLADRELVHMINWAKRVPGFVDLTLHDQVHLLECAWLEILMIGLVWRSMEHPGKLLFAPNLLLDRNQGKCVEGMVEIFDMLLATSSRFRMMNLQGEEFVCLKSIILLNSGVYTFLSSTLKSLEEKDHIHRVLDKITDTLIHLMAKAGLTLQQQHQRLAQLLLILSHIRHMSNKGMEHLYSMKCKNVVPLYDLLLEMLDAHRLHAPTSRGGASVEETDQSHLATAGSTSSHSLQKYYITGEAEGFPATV
Sequence of Thyrotropin receptor (Homo sapiens) (P16473 whole entry, looked up): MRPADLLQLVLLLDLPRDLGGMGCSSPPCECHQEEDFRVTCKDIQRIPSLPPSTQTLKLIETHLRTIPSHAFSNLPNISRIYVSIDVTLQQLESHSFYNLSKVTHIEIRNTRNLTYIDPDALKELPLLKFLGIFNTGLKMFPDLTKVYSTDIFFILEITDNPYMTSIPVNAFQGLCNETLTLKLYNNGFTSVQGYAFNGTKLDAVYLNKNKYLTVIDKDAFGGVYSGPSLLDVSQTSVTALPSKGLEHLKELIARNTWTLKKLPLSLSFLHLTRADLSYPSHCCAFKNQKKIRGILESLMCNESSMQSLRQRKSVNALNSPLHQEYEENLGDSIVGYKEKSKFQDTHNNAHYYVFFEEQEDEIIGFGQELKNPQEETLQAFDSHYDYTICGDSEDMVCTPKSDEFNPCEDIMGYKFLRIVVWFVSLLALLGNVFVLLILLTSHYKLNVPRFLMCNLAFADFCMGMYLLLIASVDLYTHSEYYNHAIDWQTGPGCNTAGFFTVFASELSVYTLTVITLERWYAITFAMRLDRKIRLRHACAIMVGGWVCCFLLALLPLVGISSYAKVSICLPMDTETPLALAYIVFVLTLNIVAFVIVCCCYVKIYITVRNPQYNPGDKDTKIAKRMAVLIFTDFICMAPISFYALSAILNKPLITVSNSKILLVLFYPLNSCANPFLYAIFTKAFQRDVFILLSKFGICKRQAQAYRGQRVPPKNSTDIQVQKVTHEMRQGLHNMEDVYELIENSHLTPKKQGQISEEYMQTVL
Sequence of Androgen receptor (Homo sapiens) (P10275 whole entry, looked up): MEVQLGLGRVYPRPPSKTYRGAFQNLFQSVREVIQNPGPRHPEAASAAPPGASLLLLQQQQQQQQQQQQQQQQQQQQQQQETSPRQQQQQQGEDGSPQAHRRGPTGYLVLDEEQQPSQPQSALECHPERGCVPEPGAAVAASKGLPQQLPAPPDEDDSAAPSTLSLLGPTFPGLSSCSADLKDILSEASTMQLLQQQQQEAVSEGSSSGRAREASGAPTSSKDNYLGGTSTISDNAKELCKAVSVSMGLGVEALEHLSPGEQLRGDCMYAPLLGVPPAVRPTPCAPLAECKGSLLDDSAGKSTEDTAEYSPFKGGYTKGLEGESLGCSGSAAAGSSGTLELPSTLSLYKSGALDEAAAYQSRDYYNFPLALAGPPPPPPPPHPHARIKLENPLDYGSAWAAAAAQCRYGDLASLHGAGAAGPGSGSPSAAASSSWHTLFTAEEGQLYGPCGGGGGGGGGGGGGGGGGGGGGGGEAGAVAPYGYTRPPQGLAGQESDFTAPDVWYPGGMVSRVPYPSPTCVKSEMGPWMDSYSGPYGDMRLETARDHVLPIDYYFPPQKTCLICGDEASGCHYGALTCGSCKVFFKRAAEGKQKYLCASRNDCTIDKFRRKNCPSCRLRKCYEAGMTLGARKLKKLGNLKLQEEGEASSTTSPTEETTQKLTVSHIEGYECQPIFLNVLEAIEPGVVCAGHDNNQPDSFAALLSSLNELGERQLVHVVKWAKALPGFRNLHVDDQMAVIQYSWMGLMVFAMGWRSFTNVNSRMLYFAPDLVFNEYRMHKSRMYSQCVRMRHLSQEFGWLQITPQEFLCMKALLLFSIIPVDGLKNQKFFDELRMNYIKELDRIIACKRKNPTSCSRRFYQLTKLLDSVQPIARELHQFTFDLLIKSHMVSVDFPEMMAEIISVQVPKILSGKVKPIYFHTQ
Sequence of Thyrotropin-releasing hormone receptor (Homo sapiens) (P34981 whole entry, looked up): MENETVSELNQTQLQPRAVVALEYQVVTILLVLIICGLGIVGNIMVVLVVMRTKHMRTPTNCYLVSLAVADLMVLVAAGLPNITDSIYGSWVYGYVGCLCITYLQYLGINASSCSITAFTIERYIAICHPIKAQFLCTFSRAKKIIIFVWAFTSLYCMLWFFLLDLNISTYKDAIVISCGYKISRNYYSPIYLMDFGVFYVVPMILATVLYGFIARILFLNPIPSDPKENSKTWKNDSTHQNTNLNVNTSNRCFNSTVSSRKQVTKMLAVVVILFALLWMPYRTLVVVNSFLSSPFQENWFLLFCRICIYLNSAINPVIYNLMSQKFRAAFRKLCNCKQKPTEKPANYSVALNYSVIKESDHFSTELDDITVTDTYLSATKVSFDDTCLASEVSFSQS
Sequence of Estrogen receptor beta (Homo sapiens) (Q92731 whole entry, looked up): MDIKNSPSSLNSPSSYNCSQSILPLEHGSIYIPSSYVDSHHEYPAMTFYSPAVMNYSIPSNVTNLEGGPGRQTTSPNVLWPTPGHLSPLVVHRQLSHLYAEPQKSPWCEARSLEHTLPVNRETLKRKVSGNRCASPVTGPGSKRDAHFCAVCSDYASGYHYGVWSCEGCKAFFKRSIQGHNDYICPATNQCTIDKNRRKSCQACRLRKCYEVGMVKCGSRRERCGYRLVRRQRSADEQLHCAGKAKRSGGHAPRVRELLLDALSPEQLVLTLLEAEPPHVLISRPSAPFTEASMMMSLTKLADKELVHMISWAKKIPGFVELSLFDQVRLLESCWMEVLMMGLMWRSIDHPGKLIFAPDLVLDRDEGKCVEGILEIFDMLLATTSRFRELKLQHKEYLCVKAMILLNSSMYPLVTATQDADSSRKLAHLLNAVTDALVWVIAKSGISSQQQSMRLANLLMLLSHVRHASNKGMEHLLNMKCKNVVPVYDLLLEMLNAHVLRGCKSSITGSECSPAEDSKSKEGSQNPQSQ
Sequence of Progesterone receptor (Homo sapiens) (P06401 whole entry, looked up): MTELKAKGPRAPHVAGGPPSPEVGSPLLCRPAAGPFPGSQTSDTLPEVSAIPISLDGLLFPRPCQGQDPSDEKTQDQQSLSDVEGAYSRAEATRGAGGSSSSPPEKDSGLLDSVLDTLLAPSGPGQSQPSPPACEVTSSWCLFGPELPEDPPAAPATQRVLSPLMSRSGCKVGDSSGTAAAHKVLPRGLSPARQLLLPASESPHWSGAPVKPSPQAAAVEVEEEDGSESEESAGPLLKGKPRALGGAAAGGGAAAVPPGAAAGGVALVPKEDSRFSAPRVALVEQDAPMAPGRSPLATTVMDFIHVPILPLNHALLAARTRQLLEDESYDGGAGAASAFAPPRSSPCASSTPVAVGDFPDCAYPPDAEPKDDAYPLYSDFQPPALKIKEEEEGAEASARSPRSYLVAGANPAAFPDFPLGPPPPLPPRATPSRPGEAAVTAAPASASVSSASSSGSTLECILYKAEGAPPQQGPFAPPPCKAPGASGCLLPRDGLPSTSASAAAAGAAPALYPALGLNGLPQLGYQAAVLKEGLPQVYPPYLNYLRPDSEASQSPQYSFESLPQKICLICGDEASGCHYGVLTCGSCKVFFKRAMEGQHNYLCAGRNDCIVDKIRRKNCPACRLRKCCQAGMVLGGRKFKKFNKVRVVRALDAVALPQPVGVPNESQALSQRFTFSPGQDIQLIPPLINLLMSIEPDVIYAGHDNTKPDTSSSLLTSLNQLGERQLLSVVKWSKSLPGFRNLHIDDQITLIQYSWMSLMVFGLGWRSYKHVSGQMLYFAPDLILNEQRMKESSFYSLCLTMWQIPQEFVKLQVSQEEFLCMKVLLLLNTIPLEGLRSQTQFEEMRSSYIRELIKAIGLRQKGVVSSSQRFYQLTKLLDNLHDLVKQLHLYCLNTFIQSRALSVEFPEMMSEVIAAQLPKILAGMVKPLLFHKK

In the case of `Nc1ccc(N)c2c1C(=O)c1ccccc1C2=O`, the Potency entry in [1], in experiment [4], in experiment [6], in experiment [7], in experiment [9] and in experiment [10] was “inactive” each time. Further, the Potency result in experiment [12] and in experiment [14] was “inactive” throughout. In addition, the Potency in [2] is 21.7 µM (active); in experiment [3] it was 7.7 µM (active); in [5], 9.69 µM (active); in experiment [8] it was 27.3 µM (active). Also, the call in experiment [11] and in [13] was inactive.

`CC(C)Cc1ccc(C(C)C(=O)OCc2ccccn2)cc1` (stereo not drawn): the Potency result in experiment [2], in experiment [3], in [15], in experiment [16], in [17] and in experiment [5] was “inactive” each time. Further, the Potency entry in experiment [6], in experiment [8], in [9], in experiment [10], in experiment [12] and in [14] was “inactive” each time. Moreover, the result in experiment [11] and in experiment [13] was inactive.

As to `CC1=CC[C@H](C(C)C)C=C1`, the Potency entry in experiment [2], in experiment [15], in [16], in experiment [5], in [6] and in experiment [7] was “inactive” in each case. Further, the Potency result in experiment [8], in experiment [9], in experiment [10] and in experiment [12] was “inactive” throughout. Further, in experiment [11], the compound was called inactive.

As to `CCCCC(CC)CN1C(=O)C2C3C=CC(C3)C2C1=O` (stereo not drawn), the Potency entry in [2], in experiment [15], in experiment [16], in experiment [17], in experiment [18] and in experiment [8] was “inactive” in each case. Further, the Potency result in experiment [9], in [10] and in experiment [12] was “inactive” in each case. Moreover, the Potency in experiment [7] was 34.4 µM (active). The compound was classed as inactive in experiment [11].

Take `C[C@H](CCC(=O)O)[C@H]1CC[C@H]2[C@@H]3CC[C@@H]4C[C@H](O)CC[C@]4(C)[C@H]3C[C@H](O)[C@]12C`: the Potency was 48.7 µM (active) in experiment [3] and 54.6 µM (active) in experiment [9]. Further, the Potency entry in experiment [16], in [17], in experiment [5], in [10] and in experiment [14] was “inactive” each time. In addition, the compound was classed as inactive in experiment [11] and in [13].

Take `CCOC(=O)NCCOc1ccc(Oc2ccccc2)cc1`: the results for the Potency in [2] and in [7] were 61.1 µM (active) and 17.2 µM (active), respectively. Besides, the Potency result in [15], in experiment [16], in [17], in experiment [5], in [6] and in [10] was “inactive” throughout. Further, the Potency result in experiment [12] and in experiment [14] was “inactive” each time. The outcome in experiment [11] and in [13] was inactive.

As for `Clc1ccc(Cn2c(CN3CCCC3)nc3ccccc32)cc1`, the results for the Potency in experiment [1], in experiment [8] and in experiment [9] were 11.9 µM (active), 6.68 µM (active) and 7.5 µM (active), respectively. Further, the Potency result in [2], in [17], in [5], in experiment [10], in experiment [12] and in [14] was “inactive” each time. The outcome in experiment [11] and in [13] was inactive.

As for `COc1cc2nc(Cl)nc(N)c2cc1OC`, the Potency result in experiment [2], in experiment [3], in experiment [4], in experiment [15], in experiment [16] and in experiment [5] was “inactive” in each case. The Potency result in [7], in experiment [8], in experiment [10], in [12] and in experiment [14] was “inactive” in each case. The result in experiment [11] and in experiment [13] was inactive.

With `C=C(C)C(=O)OCCO`, the Potency entry in [2], in [3], in experiment [16], in experiment [17], in experiment [18] and in [5] was “inactive” each time. In addition, the Potency result in [7], in [8], in experiment [9], in experiment [10] and in [12] was “inactive” throughout. The outcome in experiment [11] and in experiment [13] was inactive.

For `Cc1cc(N)c2cc(NC(=O)Nc3ccc4nc(C)cc(N)c4c3)ccc2n1`, the Potency result in experiment [1], in experiment [2], in experiment [3], in experiment [4], in experiment [15] and in experiment [5] was “inactive” throughout. Also, the Potency entry in experiment [10], in experiment [12] and in experiment [14] was “inactive” in each case. Besides, the call in [11] and in experiment [13] was inactive.

Regarding `CCC(Cl)CCC(Cl)C(Cl)CC(Cl)C(Cl)C(Cl)CCl` (stereo not drawn), the Potency result in [1], in experiment [2], in experiment [3], in [15], in experiment [17] and in experiment [18] was “inactive” throughout. For the same compound, the Potency result in experiment [5], in [6], in [7], in experiment [8], in [9] and in [10] was “inactive” in each case. In [12], the Potency entry was “inactive”. The compound was classed as inactive in [11] and in [13].

Turning to `CCOC(=O)C1=C[C@]2(CC)CCCN3CCc4c(n1c1ccccc41)[C@@H]32`, the Potency result in experiment [2], in experiment [15], in experiment [16], in experiment [17], in experiment [5] and in experiment [6] was “inactive” throughout. In addition, the Potency result in experiment [8], in [9], in [10], in [12] and in experiment [14] was “inactive” in each case. For the same compound, the Potency in experiment [3] is 26.6 µM (active); in [7], 23.7 µM (active). Besides, the compound was classed as inactive in experiment [13].
